We go through 14 compounds from PubChem BioAssay AID492948 (National Center for Advancing Translational Sciences (NCATS), 2010).

Each structure is given as a SMILES string. Inconclusive results are not listed. Activity calls are given as the source filed them. Calls follow the shape of the dose curve; as a rule, active = well fitted activation curve with a large enough effect; inconclusive = small, poorly fitted or top-dose-only effect; inactive = no such curve, though single readings can be large or run the other way.
Potency is read from the fitted curve at half-maximal effect.

A short description of this test: qHTS Assay for Agonists of the Relaxin Receptor RXFP1: V1B Hit Validation.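 Also: counter-screen in HEK293 cells expressing V1B rather than RXFP1 for selectivity; nearly all actives have a fitted effect of over 65% in size.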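 As to activation: cAMP accumulation with PDE4 inhibitor Ro 20-1724 present during compound exposure.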 As to conditions: HEK293 V1B cells, cAMP TR-FRET, 30 min; series mostly up to 115 µM. The method in brief: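 TR-FRET cAMP readout (ex 320, em 615/665 nm) after 30 min RT lysis with d2-cAMP/cryptate antibody. Before that: HEK293 cells, compounds 30 min 37C, Ro 20174 present. Hill-fit EC50s.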
In general terms: In qHTS, concentration-response curves come from the screen itself.
With `O=C(O)c1ccc(CN2C(=O)c3ccc(C(=O)O)cc3C2=O)cc1`, the Potency result was “inactive”.

As for `O=S(=O)(c1cccc(-c2cn3cccnc3n2)c1)N1CCOCC1`, the Potency is 19.5 µM (active).

Regarding `N#CCCSc1ncnc2c1oc1ccccc12`, the Potency is 19.4 µM (active).

As for `CC(C)n1c(SCC(=O)N2CCN(C(=O)c3ccco3)CC2)nc2c1c(=O)n(C)c(=O)n2C`, the Potency was 6.9 µM (active).

As for `Cc1cc(C)nc(NS(=O)(=O)c2ccc(NC(=O)c3nn(-c4ccccc4)ccc3=O)cc2)n1`, the Potency is 15.5 µM (active).

Turning to `CCOC(=O)N1CCN(S(=O)(=O)c2c(C)nc3scc(C)n3c2=O)CC1`, the Potency is 24.5 µM (active).

Take `CCCn1c(SCC(=O)Nc2ccc(NC(C)=O)cc2)nc2c1c(=O)n(C)c(=O)n2C`: the Potency is 38.9 µM (active).

Take `CC1(C)O[C@@H]2[C@H](O1)[C@@H](COS(=O)(=O)O)O[C@H]2n1cnc2c(N)ncnc21`: the Potency is 3.88 µM (active).

For the compound `CN(C)CCCn1c(SCC(=O)Nc2nc(-c3cccc(Br)c3)cs2)nc2ccccc2c1=O`, the Potency result is “inactive”.

On to `CCN(CC)S(=O)(=O)c1ccc(C)c(NC(=O)Cn2cnc3cc([N+](=O)[O-])ccc3c2=O)c1`, for which the Potency was 34.6 µM (active).

For `CCN(CC)S(=O)(=O)c1ccc(N2CCOCC2)c(NC(=O)c2cccc(C#N)c2)c1`, the Potency was 47.3 µM (active).

Take `COC(=O)Cn1cnc2c(C#N)c3n(c2c1=O)CCCCC3`: the Potency was 13.8 µM (active).

As to `Cc1ccccc1NC(=O)CNc1ccccc1C(=O)NCc1ccco1`, the Potency entry is “inactive”.

Regarding `CC1(C)Cc2nc3sc4c(SCC(=O)NC(c5ccccc5)c5ccccc5)ncnc4c3cc2CO1`, the Potency was 3.46 µM (active).
